Results published in PubChem BioAssay AID1851 (National Center for Advancing Translational Sciences (NCATS), 2009).
The whole screen tested about 16,000 compounds, of which about 4,000 (25%) were called active. Not shown: some 26% with an inconclusive outcome. These entries were drawn from the full list. Values without a mark were called inactive. Calls come from the whole dose curve; as a rule, active = well fitted curve in the direction sought with a large enough effect; inconclusive = small, poorly fitted or top-dose-only effect, or effect the other way; inactive = no such curve, though single readings can be large or run the other way.

The compounds below were run against Cytochrome P450 2C9 (Homo sapiens) (UniProt P11712) (assay: Cytochrome panel assay with activity outcomes). Conditions: recombinant CYP, pro-luciferin dealkylation, luminescence, p450-cyp2c9; series mostly up to 57.1 µM; activity, negative = inhibition: at the top concentration.
Chain of Cytochrome P450 2C9 (Homo sapiens) (P11712 whole entry, looked up): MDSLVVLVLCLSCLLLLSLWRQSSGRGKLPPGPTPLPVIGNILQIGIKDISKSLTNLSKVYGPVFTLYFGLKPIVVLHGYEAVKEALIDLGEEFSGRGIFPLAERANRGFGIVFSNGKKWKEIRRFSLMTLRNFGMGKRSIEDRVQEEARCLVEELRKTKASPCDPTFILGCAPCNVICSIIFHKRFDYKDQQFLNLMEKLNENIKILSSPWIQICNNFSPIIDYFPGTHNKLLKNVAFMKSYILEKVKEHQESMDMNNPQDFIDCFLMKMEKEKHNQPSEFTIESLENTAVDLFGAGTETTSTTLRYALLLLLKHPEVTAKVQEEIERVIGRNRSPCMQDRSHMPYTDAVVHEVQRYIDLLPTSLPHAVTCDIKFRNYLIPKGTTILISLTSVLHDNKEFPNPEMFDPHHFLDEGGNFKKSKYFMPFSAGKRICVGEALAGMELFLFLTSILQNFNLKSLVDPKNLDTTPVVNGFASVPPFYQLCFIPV
% is set by controls: 0 for no effect and ±100 for the full control effect.

Structure (SMILES) | activity, negative = inhibition | AC50
COc1ccccc1CN1CCC2(CC1)CCN(C(=O)c1cccn1C)CC2 | – | inactive
O=C(O)Cc1cccnc1 | 12.8% [at 11.4 µM] | –
CCCCNC(=O)C1CCN(Cc2ccccn2)CC1 | -9.44% | –
O=C(c1ccncc1)N1CCC2(CCCN(Cc3ccccc3)C2)CC1 | -5.36% | –
Clc1ccc(CSCCc2ccncc2)cc1Cl | – | 0.0794 µM (active)
CS(=O)(=O)Nc1cccc(-c2cncnc2Nc2ccc(F)cc2)c1 | -8.15% [at 2.29 µM] | –
CCC/C=C(\CCC)C(NS(=O)(=O)c1cccc2cccnc12)c1ccc(-c2ccccc2)cc1 (stereo unspecified) | – | 2 µM (active)
CCC(C)NC(=O)C1CCCN(C(=O)NC2CCCCC2)C1 (stereo unspecified) | – | 20 µM (active)
O=c1[nH]c(SCc2ccccc2[N+](=O)[O-])nc2nc[nH]c12 | 11.4% [at 11.4 µM] | –
CCOC(=O)c1cc2c(C)n(-c3ccc(C)cc3)c(C)c2ccc1=O | – | 14.1 µM (active)
Cc1[nH]n(-c2ccc(S(=O)(=O)O)cc2)c(=O)c1N=Nc1ccccc1 | 21.2% [at 11.4 µM] | –
O=C(NCCCN1CCN(c2ccccc2F)CC1)C1CCC(=O)N1C1CCCCC1 (stereo unspecified) | -1.7% | –
CCN[C@@H]1C[C@H](C)S(=O)(=O)c2sc(S(N)(=O)=O)cc21 | – | inactive
Cc1ccc2nc(N3CCN(S(=O)(=O)c4ccc5c(c4)OCCO5)CC3)c(C#N)cc2c1 | – | 2.82 µM (active)
CC(C)(C)c1nc(SCC(=O)Nc2ccc(N3CCOCC3)cc2)c2ccccc2n1 | – | 7.94 µM (active)
c1ccc2c(c1)C(=Nc1ccc(N=C3c4ccccc4-c4ccccc43)cc1)c1ccccc1-2 | -2.68% [at 11.4 µM] | –
CCOC(=O)c1nnc(-c2ccccc2)nc1NCc1ccccc1 | – | 25.1 µM (active)
Cc1cc(SCC(=O)c2ccc(Br)cc2)cc(C)[o+]1 | – | 2.51 µM (active)
O=C(CCc1ccc(O)cc1)c1c(O)cc(O)cc1O | – | 12.6 µM (active)
O=C(c1cnccn1)N1CCC2(CC1)CN(Cc1cc(C(F)(F)F)cc(C(F)(F)F)c1)C2 | 2.54% | –
O=C(c1ccco1)N1CCC2(CCCN(Cc3ccccc3)C2)CC1 | -28.9% | –
CC(C)(C)c1ccc(OC(=O)Nc2ccc(O)c(C(=O)O)c2)cc1 | -20.8% [at 11.4 µM] | –

Structure (SMILES) | activity, negative = inhibition | AC50
O=C(O)c1cc(N=Cc2ccccc2O)cc(C(=O)O)c1 | 7.44% [at 11.4 µM] | –
Cc1ccsc1/C=C1/SC(=O)N(CC(=O)N2CCOCC2)C1=O | 27.3% | –
O=C(CNS(=O)(=O)c1ccc(Br)s1)N1CCC(N2CCCCC2)CC1 | -20.1% | –
OCC1CCCN(Cc2ccc(-c3ccccc3)cc2)C1 (stereo unspecified) | -14% | –
CCCCC(=O)Nc1nnc(SCC(=O)NC2CCCC2)s1 | -4.72% | –
Cc1ccc(CSc2nnc(-c3ccncc3)n2CC2CCCO2)cc1 (stereo unspecified) | – | 15.8 µM (active)
C[C@@]12CCC(=O)C=C1CC[C@H]1[C@@H]2[C@@H](O)C[C@]2(C)[C@@H]1CC[C@@]2(O)C(=O)CO | -3.75% [at 11.4 µM] | –
CN[C@]1(C)[C@@H]2CC[C@@H](C2)C1(C)C | -5.04% | –
Cc1ccc(-c2nn(-c3ccccc3)cc2/C=N/NS(=O)(=O)c2ccccc2)cc1 | – | 7.94 µM (active)
CN(C)C(=O)c1ccc(-c2cncnc2-n2ccnc2)cc1 | 12.6% [at 2.29 µM] | –
O=c1cc(CF)[nH]c(=S)[nH]1 | 8.7% [at 11.4 µM] | –
CCOC(=O)C(C)CC(C)C(=O)N1CCOCCN(C(=O)C(C)CC(C)C(=O)OCC)CCOCC1 (stereo unspecified) | -27.1% | –
O=C(Cc1cccs1)N1CCC(c2nc3c(nnn3Cc3ccccc3Cl)c(=O)[nH]2)CC1 | – | 0.224 µM (active)
c1ccc2c(N3CCNCC3)nc(-c3ccc4c(c3)OCO4)nc2c1 | 12.6% [at 2.29 µM] | –
Cc1noc(C)c1-c1nc(NCc2cccs2)c2ccccc2n1 | -11.4% [at 2.29 µM] | –
Cc1cc(C)n2nc(SCN3C(=O)c4ccccc4C3=O)nc2n1 | -0.785% | –
COc1cccc(-n2ccnc2SCC(=O)Nc2nccs2)c1 | – | 11.2 µM (active)
CCCC1(C(=O)OC)C=C2C(=C(C)C(=O)C2C)CN1 (stereo unspecified) | -6.7% | –
N[C@@H](COP(=O)(O)O)C(=O)O | 1.4% | –
OC[C@@H](O)COc1cccc2ccccc12 | -24.2% | –
O=C(CN1CCN(c2ccc(Cl)cc2)CC1)Nc1cccc(F)c1 | – | 2.82 µM (active)
CN1C(=O)/C(=C\c2ccccc2)Sc2ccc(C(=O)N3CCN(c4ccccn4)CC3)cc21 | – | 11.2 µM (active)

Structure (SMILES) | activity, negative = inhibition | AC50
COc1ccc2[nH]cc(CCNc3nc(-c4ccccc4OC)nc4ccccc34)c2c1 | -1.54% [at 2.29 µM] | –
Cc1cccc(C)c1NC(=O)COc1cccc(/C=N/NC(=O)C(=O)NCc2ccccc2)c1 | -7.69% | –
Cn1c(=O)c(-c2ccc(F)cc2)nc2cncnc21 | 7.67% | –
C=CCNc1nc(-c2ccc(Cl)cc2)cs1 | – | 22.4 µM (active)
CN1CCN(c2ncc3nc(-c4cccs4)c(=O)n(-c4ccccc4)c3n2)CC1 | -2.31% | –
COC(=O)Cn1c(=N)n(CCN2CCCCC2)c2ccccc21 | -24.1% | –
Cn1cccc1C(=O)N1CCC2(CCCN(Cc3ccc(C#N)cc3)C2)CC1 | -29.6% | –
CCN1CCN(CCCNC(=O)C(NC(=O)C2CCC(C)CC2)C(C)C)CC1 (stereo unspecified) | -8.03% | –
C/C(=N\NC(=O)Cc1ccc(Cl)cc1)c1ccccn1 | – | 14.1 µM (active)
COc1ccc(-n2c(=O)cnc3cnc(Oc4ccccc4)nc32)cc1 | -20% | –
CCOc1ccc(OCCOc2ncnc3ccccc23)cc1 | – | 17.8 µM (active)
c1ccc(Nc2nc(-c3ccoc3)nc3ccccc23)cc1 | -10.3% [at 2.29 µM] | –
COc1ccccc1S(=O)(=O)Nc1ccc(-c2nnc3n2CCCCC3)cc1 | -3.81% | –
c1cn(-c2ncnc3ccc(-c4ccoc4)cc23)cn1 | -25.3% [at 2.29 µM] | –
CC(C)CNC(=O)c1ccc(COc2ccc(Cl)cc2Cl)o1 | – | 3.55 µM (active)
O=C(c1cc(C(F)(F)F)cc(C(F)(F)F)c1)N1CCC[C@@]2(CCN(c3ncccn3)C2)C1 | -1.16% | –
COC(Cn1c(C)c(C(C)=O)c(C(C)=O)c1C)OC | 26.1% | –
CCCNc1c(F)c(F)c2c(C)c3ccccc3nc2c1F | – | 15.8 µM (active)
Cn1c(=O)c2c(ncn2CC(COCc2ccccc2Cl)OCc2ccccc2Cl)n(C)c1=O (stereo unspecified) | – | 15.8 µM (active)
Cc1cc(C)c(NC(=O)C[C@H](CC(=O)O)c2cccc3ccccc23)c(C(=O)N2CCC3(CCCC3)CC2)c1 | -2.73% | –
COCC(=O)N1CCC[C@@]2(CCN(c3ncccn3)C2)C1 | -23% | –
Cc1ccccc1-n1c(=O)cc(N2CC(C)OC(C)C2)[nH]c1=O (stereo unspecified) | -1.49% | –
